Experimental data as given in the supplement of paper PMC9844399.
Counter-ions that a name gives are not always drawn.

What follows are compounds tested on HeLa (assay: nuclear count per well, robust Z-score vs DMSO; higher = more cells (less toxicity)). Conditions: 10 µM; 6 h.
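Also: Hoechst-stained nuclei counted by automated confocal imaging of four fields per well in 384-well plates, with the robust Z-score based on the per-plate DMSO median and robust SD.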

SMILES	nuclear count per well
C[C@@]1(CO)[C@H](O)CC[C@@]2(C)[C@H]1CC[C@H]1C[C@@H]3C[C@@]12CC[C@]3(O)CO [Aphidicolin]	0.122
O=C(Nc1ccccc1)N(Cc1ccc(Cl)cc1)C1CCCC1 [Pencycuron]	1.54
CO[C@@H]1C[C@@H](C[C@H]2CC[C@H](C)[C@H]([C@@H](C)C(=O)O)O2)O[C@]2(O[C@](C)([C@H]3CC[C@@](C)([C@@H]4O[C@@H]([C@H]5O[C@@](O)(CO)[C@H](C)C[C@@H]5C)C[C@@H]4C)O3)C[C@H]2C)[C@@H]1C [Nigericin]	0.652
Cc1cccc([C@H](C)c2c[nH]cn2)c1C	1.24
CC1C=CC=CCCC=CC=CC=CC=CC(OC2OC(C)C(O)C(N)C2O)CC2OC(O)(CC(O)C(O)CCC(O)CC(O)CC(O)CC(=O)OC(C)C(C)C1O)CC(O)C2C(=O)O (stereo not drawn) [Nystatin]	-0.209
C#CCN(C)C(C)Cc1ccccc1 (stereo not drawn) [Deprenyl]	0.44
CC[C@@]1(O)C(=O)OCc2c1cc1n(c2=O)Cc2cc3ccccc3nc2-1 [Camptothecin]	-3.84
C[C@H](CCC(=O)O)C[C@H](C)C[C@H](C)C(=O)/C=C(\O)[C@H](C)C[C@H](C)C/C=C/[C@@H](C)[C@@H](O)[C@@H](C)[C@@H](O)C[C@@H]1CC[C@@](C)([C@H]2CC[C@@](C)([C@@H](C)O)O2)O1	-0.338
CN1C(=O)C(O)N=C(c2ccccc2)c2cc(Cl)ccc21 (stereo not drawn) [Temazepam]	0.222
CCCCCc1cc(O)c2c(c1)OC(C)(C)C1CCC(C(=O)O)=CC21 (stereo not drawn) [Tetrahydrocannabinol-7-oic acid]	0.385
CO/C=C(/C(=O)OC)c1ccccc1Oc1cc(Oc2ccccc2C#N)ncn1 [Azoxystrobin]	-0.418
CC(C)(c1ccc(OCC2CO2)cc1)c1ccc(OCC2CO2)cc1 (stereo not drawn)	0.25
Cc1cc2c(C(C)C)c(O)c(O)c(C=O)c2c(O)c1-c1c(C)cc2c(C(C)C)c(O)c(O)c(C=O)c2c1O [Gossypol from cotton seeds]	-0.581
C=C1C[C@@H]2[C@H](CC[C@]3(C)C(=O)CC[C@@H]23)[C@@]2(C)C=CC(=O)C=C12 [Exemestane]	0.117
CC(C)C[C@H]1C(=O)N2CCC[C@H]2[C@]2(O)O[C@](NC(=O)[C@@H]3C=C4c5cccc6[nH]c(Br)c(c56)C[C@H]4N(C)C3)(C(C)C)C(=O)N12 [Bromocriptine Mesylate]	-0.754
N#CC(C#N)=Cc1ccc(O)cc1 [Tyrphostin-8]	1.34
COC[C@@H](NC(C)=O)C(=O)NCc1ccccc1 [Lacosamide]	-0.46

SMILES	nuclear count per well
O=c1c2ccccc2[se]n1-c1ccccc1 [Ebselen]	-1.46
N#CC(C#N)=Cc1cc(O)c(O)c([N+](=O)[O-])c1	0.498
CCCCCC1OC1C/C=C\CCCCCCCC(=O)O (stereo not drawn) [Leukotoxin B (12,13-EODE)]	-0.408
CN(C)C(=O)Oc1ccc[n+](C)c1 [Pyridostigmine Bromide]	0.45
O=[N+]([O-])O[C@H]1CO[C@H]2[C@@H]1OC[C@H]2O[N+](=O)[O-] [Isosorbide Dinitrate]	-0.477
CN1[C@@H]2C[C@@H](OC(=O)[C@H](CO)c3ccccc3)C[C@H]1[C@@H]1O[C@@H]12	0.546
CN1[C@@H]2CC[C@H]1C[C@@H](OC(=O)C(CO)c1ccccc1)C2 (stereo partly drawn) [Atropine Sulfate Monohydrate]	0.868
C[C@H](N)C(=O)N[C@@H](C)C(=O)N[C@@H](Cc1ccccc1)C(=O)CCl	-0.353
CN1C[C@H](CNC(=O)OCc2ccccc2)C[C@@H]2c3cccc4c3c(cn4C)C[C@H]21 [Metergoline]	-0.177
C[C@H]1CCC/C=C/[C@@H]2C[C@H](O)C[C@H]2[C@H](O)/C=C/C(=O)O1 [Brefeldin A]	0.204
C#CCN(C)[C@H](C)Cc1ccccc1	0.0812
Cl[C@H]1[C@H](Cl)[C@@H](Cl)[C@@H](Cl)[C@H](Cl)[C@H]1Cl [Lindane]	-0.644
COc1cc2c(cc1OC)C1CC(=O)C(CC(C)C)CN1CC2 (stereo not drawn) [Tetrabenazine]	0.689
NCCc1c[nH]c2ccc(O)cc12 [Serotonin]	-0.0578
COc1cc([C@@H]2c3cc4c(cc3[C@H](O)[C@H]3COC(=O)[C@H]23)OCO4)cc(OC)c1OC [Podofilox]	-2.36
CC(C)[C@@]1(O)[C@@H](OC(=O)c2ccc[nH]2)[C@@]2(O)[C@@]3(C)C[C@]4(O)O[C@@]5([C@H](O)[C@@H](C)CC[C@]35O)[C@@]2(O)[C@@]14C [Ryanodine]	1
